Data published in PubChem BioAssay.
Records with an inconclusive call do not appear. Activity calls are given as the source filed them. Unless noted, no rule for the calls is given here.

Tests used:
[1] = yeast TOR pathway RPL19A-GFP modulators, primary screen, cell-based, S. cerevisiae, multiplex flow cytometry (AID 1862; in the data active = percent of DMSO control GFP below about 86%;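 also: lower values mimic rapamycin by blocking the RPL19A rise seen in DMSO cells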); settings: S. cerevisiae RPL19A-GFP strain, flow cytometry fluorescence, 3 h; at 10 µM; stronger effect = lower value
[2] = modulators of MEP2-GFP levels in yeast, primary screen, S. cerevisiae, multiplex flow cytometry (AID 1867;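 active = GFP response, as percent of the DMSO control, above the screen-wide mean plus 3 SD, about 139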;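 also: median GFP channel fluorescence of barcode-gated MEP2-GFP cells measured by flow cytometry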); settings: S. cerevisiae MEP2-GFP strain, 3 h, at 10 µM, stronger effect = higher value
[3] = modulators of CIT2-GFP expression in yeast, primary screen, S. cerevisiae, GFP fusion, multiplex flow cytometry (AID 1870;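 active = percent response above a set limit, the screen-wide mean plus 3 SD, cut at about 130% in these data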;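 also: barcoded CIT2-GFP strain pooled with four other GFP strains with rapamycin as positive control; median GFP fluorescence per well over plate mean of DMSO wells so 100% = DMSO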); settings: 3 h, at 10 µM, stronger effect = higher value
[4] = modulators of LAP4-GFP expression in yeast, primary screen, S. cerevisiae, multiplex flow cytometry (AID 1873;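 active = GFP signal, as percent of the solvent control, above the screen mean plus 3 SD, about 149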); settings: 3 h, at 10 µM, stronger effect = higher value
[5] = modulators of AGP1-GFP expression in yeast TOR pathway, primary screen, cell-based, multiplex flow cytometry, S. cerevisiae (AID 1887;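 active = GFP signal above the screen-wide mean plus 3 SD, that is over about 124.5% of the solvent control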;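 also: AGP1-GFP fusion strain of S. cerevisiae within a five-strain barcoded multiplex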); settings: 3 h, at 10 µM, stronger effect = higher value
[6] = inhibitors of CD8+ T cell-vesicle binding, pilot screen, LFA-1/ICAM-1 modulator project, MLPCN validation set, flow cytometry (AID 2523;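 active = response below a set limit, under 55% cells CD8-positive and vesicle-bound, and CD8 cells' 90th-percentile brightness under 279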;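 as to vesicle binding response: mean PE anti-B7-1 fluorescence of CD8+ cells relative to row control; 100% = QL9-loaded vesicles with DMSO vehicle in the same plate row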); settings: 2C mouse CD8+ T cells, at 7 µM, stronger effect = lower value; double positive events: measured here: CD8+/vesicle+ event percentage
[7] = molecular target: Integrin beta-1 (Homo sapiens) + Integrin alpha-4 (Homo sapiens) (UniProt P13612+P05556); assay: inhibition of HUTS-21 binding to VLA-4, pilot screen, VLA-4 allosteric modulator project, U937 cells, HUTS-21 mAb, flow cytometry, validation set (AID 2674;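 active = inhibition above 50%, about 3 SD of the validation set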;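 also: antibody binding induced by the VLA-4 ligand LDV present at three times its Kd; 0% = LDV ligand with antibody and no compound and 100% = antibody without LDV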); settings: HUTS-21 LIBS mAb binding, at 6.7 µM, stronger effect = higher value
[8] = superoxide lowering in aged yeast cells, pilot screen, validation compound set (AID 2706;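 active = superoxide response below 65% of plate, a cut near 3 SD across the whole screen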;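 also: yeast exposed to compound for one week at 30 degrees C before staining; 100% = mean of all compound wells on the same plate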); settings: S. cerevisiae aging, superoxide DHE fluorescence; at 10 µM; stronger effect = lower value
[9] = molecular target: Beta-adrenergic receptor kinase 1 (Homo sapiens) (UniProt P25098); assay: GRK2 binders displacing RNA aptamer, biochemical, validation, human GRK2, bead flow cytometry (AID 488806;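 active = aptamer binding inhibition above 30%, about 3 SD of noise from non-fluorescent compounds; inactive = inhibition at or below 30%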); settings: bead-bound GRK2, FAM-aptamer displacement, at 10 µM, stronger effect = higher value
Sequence of Beta-adrenergic receptor kinase 1 (Homo sapiens) (P25098 whole entry, looked up): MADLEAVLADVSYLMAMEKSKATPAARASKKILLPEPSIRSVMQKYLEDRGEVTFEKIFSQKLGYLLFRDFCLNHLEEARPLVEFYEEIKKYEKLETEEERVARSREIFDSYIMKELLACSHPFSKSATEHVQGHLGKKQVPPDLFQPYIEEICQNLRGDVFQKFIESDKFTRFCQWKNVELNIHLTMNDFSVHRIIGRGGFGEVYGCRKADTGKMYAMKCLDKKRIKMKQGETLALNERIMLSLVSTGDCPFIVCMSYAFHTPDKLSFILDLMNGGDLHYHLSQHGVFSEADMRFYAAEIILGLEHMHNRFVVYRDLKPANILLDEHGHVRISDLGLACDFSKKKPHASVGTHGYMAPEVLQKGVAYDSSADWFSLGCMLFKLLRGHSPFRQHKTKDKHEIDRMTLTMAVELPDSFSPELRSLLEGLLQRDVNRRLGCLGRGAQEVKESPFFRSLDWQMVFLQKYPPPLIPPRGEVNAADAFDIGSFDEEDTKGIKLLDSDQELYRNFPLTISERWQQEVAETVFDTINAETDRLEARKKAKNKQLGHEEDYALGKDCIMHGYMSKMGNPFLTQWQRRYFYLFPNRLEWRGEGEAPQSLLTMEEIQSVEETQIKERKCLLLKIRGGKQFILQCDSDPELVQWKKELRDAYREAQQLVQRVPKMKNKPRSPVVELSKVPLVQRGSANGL

[10] = molecular target: Beta-2 adrenergic receptor (Homo sapiens) (UniProt P07550); assay: beta2AR agonists driving receptor internalization, pilot screen, cell-based, FAP fluorogen, flow cytometry, validation set (AID 504459;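 active = percent response above 42, roughly 3 SD of non-fluorescent test compounds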;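 also: agonist-driven loss of surface beta2AR via internalization measured by FAP dye flow cytometry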); settings: Am2.2-beta2AR cells, FAP surface receptor flow cytometry; at 10 µM; stronger effect = higher value
Sequence of Beta-2 adrenergic receptor (Homo sapiens) (P07550 whole entry, looked up): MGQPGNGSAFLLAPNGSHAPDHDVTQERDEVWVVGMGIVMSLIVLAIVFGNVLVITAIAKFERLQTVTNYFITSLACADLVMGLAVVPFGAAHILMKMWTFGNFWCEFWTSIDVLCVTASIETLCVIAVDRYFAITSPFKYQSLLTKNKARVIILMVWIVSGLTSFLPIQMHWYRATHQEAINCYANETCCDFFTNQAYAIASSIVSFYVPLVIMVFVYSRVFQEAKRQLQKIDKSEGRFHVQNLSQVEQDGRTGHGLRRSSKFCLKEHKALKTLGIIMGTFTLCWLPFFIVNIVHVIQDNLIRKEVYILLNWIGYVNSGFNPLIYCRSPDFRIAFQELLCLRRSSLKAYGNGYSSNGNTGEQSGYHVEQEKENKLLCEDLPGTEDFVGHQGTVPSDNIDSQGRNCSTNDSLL

[11] = molecular target: AP-2 complex subunit beta (Homo sapiens) (UniProt P63010); assay: inhibitors of arrestin peptide binding to AP2, pilot screen, biochemical, validation set, GST-AP2 beads, flow cytometry (AID 504541;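 active = inhibition above 54%, about 3 SD of non-fluorescent compounds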;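 also: AP2 carries R879A mutation and is captured from E. coli lysate; bead-bound FITC arrestin peptide fluorescence measuring arrestin peptide binding to AP2; 0% = DMSO wells and 100% = excess unlabeled arrestin peptide control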); settings: FITC arrestin peptide, at 10 µM, stronger effect = higher value
Sequence of AP-2 complex subunit beta (Homo sapiens) (P63010 whole entry, looked up, one chain of several): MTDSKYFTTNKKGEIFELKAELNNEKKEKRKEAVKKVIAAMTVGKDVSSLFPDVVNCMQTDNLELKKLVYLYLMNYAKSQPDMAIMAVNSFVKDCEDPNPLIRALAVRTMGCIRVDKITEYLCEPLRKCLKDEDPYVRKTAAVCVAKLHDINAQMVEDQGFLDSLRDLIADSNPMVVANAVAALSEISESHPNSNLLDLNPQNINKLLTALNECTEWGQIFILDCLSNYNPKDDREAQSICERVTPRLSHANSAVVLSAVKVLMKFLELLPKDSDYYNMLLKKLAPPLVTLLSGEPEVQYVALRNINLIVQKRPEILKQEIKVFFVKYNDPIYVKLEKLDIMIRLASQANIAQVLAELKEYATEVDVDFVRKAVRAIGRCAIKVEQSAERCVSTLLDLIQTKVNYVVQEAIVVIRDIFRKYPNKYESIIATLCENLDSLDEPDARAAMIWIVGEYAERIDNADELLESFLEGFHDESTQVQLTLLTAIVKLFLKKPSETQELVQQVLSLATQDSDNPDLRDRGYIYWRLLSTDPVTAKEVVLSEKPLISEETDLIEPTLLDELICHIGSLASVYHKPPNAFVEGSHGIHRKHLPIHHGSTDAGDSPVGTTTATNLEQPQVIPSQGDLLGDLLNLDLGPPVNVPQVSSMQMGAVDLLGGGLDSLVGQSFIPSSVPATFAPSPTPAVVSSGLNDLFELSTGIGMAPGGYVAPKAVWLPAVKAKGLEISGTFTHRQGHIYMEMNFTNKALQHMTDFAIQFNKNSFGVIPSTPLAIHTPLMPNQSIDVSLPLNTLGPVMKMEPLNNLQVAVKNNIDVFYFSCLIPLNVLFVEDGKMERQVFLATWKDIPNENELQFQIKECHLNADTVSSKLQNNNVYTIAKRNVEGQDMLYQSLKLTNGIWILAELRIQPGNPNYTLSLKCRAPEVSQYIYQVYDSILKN

[12] = yeast V-ATPase proton transport modulators, S. cerevisiae, pHLuorin, HTS validation (AID 504600; in the data active = response above about 15%;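 also: plate controls were DMSO for no effect and reference compound for full effect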); settings: S. cerevisiae pHLuorin cytosolic pH, at 10 µM, stronger effect = higher value
[13] = tested on: anti-desmoglein-3 scFv antibody binding to human DSG3; assay: inhibitors of anti-DSG3 scFv binding to DSG3, pilot screen, biochemical, validation compound set, bead-based, flow cytometry (AID 588368;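 active = binding below the plate cutoff, the plate median minus 3 SD, with a reading above zero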;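 also: signal is the median channel fluorescence of bead-bound GFP antibody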); settings: Protein G beads, DSG3-Fc, scFv-GFP binding, at 10 µM, stronger effect = lower value
[14] = tested on: Botulinum neurotoxin type F light chain protease (Clostridium botulinum); assay: Botulinum neurotoxin type F light chain protease inhibition, multiplex microsphere flow cytometry, validation set (AID 588459); settings: multiplex microsphere protease substrate cleavage assay, at 10 µM, stronger effect = higher value
[15] = molecular target: Botulinum neurotoxin type A (Clostridium botulinum) (UniProt P0DPI0); assay: BoNT/A light chain protease inhibitors, biochemical, multiplex microsphere flow cytometry, validation set (AID 588460); settings: at 10 µM, stronger effect = higher value
Sequence of Botulinum neurotoxin type A (Clostridium botulinum) (P0DPI0 whole entry, looked up): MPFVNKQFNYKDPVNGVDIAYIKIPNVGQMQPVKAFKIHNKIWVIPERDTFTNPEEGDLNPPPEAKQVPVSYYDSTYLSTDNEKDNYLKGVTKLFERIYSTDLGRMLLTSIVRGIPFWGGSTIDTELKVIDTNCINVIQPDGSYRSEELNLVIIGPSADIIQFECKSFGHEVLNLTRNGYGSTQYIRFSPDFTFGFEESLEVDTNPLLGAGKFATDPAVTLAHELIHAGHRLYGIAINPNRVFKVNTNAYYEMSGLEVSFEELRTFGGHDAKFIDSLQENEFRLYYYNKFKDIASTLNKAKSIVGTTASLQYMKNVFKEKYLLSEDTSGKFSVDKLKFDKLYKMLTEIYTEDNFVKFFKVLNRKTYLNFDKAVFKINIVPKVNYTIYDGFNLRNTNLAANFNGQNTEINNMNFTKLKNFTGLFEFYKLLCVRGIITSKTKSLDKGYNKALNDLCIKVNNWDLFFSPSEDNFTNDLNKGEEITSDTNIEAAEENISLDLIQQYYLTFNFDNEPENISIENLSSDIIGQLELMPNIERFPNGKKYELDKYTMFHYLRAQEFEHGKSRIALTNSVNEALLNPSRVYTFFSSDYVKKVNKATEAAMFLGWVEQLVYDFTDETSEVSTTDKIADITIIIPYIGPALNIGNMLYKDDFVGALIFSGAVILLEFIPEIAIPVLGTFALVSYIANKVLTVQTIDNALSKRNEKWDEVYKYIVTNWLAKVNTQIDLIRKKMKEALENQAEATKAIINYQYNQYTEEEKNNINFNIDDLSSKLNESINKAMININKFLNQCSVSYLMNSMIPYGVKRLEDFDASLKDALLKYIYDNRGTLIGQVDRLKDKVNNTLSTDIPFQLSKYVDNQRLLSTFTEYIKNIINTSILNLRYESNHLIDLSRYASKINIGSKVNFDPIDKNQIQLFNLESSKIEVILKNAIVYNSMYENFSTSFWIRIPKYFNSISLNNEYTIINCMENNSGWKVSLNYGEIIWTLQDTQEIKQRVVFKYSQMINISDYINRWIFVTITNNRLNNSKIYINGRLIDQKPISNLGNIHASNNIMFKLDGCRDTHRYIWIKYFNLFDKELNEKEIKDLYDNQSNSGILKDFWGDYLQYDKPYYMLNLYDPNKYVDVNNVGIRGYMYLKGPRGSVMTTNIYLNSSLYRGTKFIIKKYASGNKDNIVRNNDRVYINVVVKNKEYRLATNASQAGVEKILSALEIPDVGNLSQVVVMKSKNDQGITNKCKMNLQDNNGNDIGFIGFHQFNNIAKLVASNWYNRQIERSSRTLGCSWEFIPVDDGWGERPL

[16] = molecular target: Lethal factor (Bacillus anthracis) (UniProt P15917); assay: Lethal factor protease inhibitors, Bacillus anthracis, multiplex microsphere cleavage assay, validation set (AID 588461); settings: flow cytometry, at 10 µM, stronger effect = higher value
Sequence of Lethal factor (Bacillus anthracis) (P15917 whole entry, looked up): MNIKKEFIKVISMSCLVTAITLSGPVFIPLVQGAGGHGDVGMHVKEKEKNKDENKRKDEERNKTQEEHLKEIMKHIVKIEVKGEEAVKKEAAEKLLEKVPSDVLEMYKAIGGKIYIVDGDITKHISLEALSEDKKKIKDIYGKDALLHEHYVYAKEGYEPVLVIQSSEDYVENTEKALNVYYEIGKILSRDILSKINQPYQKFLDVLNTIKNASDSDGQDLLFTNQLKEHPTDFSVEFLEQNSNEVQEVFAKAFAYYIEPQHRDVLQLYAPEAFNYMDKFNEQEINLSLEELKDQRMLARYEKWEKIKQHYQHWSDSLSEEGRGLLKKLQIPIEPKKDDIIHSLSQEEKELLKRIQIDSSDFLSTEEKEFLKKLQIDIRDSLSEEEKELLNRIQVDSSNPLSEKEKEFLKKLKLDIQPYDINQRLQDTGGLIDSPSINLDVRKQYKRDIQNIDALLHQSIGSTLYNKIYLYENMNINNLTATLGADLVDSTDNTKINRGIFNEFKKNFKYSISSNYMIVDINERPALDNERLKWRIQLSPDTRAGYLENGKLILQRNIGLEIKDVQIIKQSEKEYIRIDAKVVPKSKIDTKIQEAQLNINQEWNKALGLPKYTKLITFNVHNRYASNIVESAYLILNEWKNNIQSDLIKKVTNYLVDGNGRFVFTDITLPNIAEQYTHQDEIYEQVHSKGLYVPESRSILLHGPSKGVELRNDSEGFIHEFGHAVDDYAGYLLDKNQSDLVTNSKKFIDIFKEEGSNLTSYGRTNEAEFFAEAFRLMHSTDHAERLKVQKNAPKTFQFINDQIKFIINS

[17] = inhibitors of fungal efflux pumps CDR1, CDR2, MDR1, pilot screen, validation compound set, multiplex, phenotypic (AID 588506;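 active = efflux inhibition above 0.42, the validation set average plus 4 SD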;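 also: Nile Red retained in cells so higher fluorescence means more efflux inhibition; 0 = negative control wells and 1 = enniatin B 25 µM full block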); settings: S. cerevisiae pump-expressing triplex, Nile Red efflux flow cytometry; at 10 µM; stronger effect = higher value
[18] = molecular target: ATP-binding cassette sub-family B member 6 (Homo sapiens) (UniProt Q9NP58); assay: ABCB6 transporter inhibitors, pilot screen, K562-ABCB6 cells, flow cytometry, validation set (AID 588550;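 active = inhibition above the screen-wide mean plus 3 SD, about 51%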;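 also: 0% = DMSO wells and 100% = benzethonium chloride 70 µM positive control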); settings: K562-ABCB6 porphyrin accumulation, 1 h, at 10 µM, stronger effect = higher value
Sequence of ATP-binding cassette sub-family B member 6 (Homo sapiens) (Q9NP58 whole entry, looked up): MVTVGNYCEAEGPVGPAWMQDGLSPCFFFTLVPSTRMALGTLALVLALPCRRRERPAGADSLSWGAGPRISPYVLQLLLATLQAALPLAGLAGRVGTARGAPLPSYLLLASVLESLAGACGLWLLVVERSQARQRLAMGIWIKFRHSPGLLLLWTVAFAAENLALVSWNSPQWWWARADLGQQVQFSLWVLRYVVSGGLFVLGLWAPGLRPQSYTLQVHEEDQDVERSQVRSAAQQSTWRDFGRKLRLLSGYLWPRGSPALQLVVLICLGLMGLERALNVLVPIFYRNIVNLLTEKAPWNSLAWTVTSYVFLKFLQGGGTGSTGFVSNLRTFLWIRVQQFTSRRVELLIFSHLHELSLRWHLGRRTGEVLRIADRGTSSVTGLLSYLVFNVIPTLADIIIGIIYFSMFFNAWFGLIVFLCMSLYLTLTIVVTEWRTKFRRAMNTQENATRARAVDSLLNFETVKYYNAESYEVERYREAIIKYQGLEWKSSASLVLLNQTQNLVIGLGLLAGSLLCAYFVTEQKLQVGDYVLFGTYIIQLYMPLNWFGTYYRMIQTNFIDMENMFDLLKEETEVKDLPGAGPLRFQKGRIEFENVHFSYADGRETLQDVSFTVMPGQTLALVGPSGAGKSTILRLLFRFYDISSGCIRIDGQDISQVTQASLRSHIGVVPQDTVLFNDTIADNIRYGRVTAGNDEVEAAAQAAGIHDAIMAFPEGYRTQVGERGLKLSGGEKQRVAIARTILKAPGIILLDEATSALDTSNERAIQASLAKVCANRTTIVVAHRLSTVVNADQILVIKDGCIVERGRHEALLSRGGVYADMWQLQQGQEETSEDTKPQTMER

[19] = promoters of myeloid differentiation in arrested cells, primary screen, cell-based, GFP/MAC1 double positive, flow cytometry, validation set (AID 588685;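 active = differentiation response of at least 50%, scaled between solvent and reference control, from cells with both markers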;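 also: compound exposure lasts four days before antibody staining and flow analysis; 0% = DMSO wells and 100% = 5 µM fulvestrant positive control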); settings: ER-HoxA9 marrow cells, stronger effect = higher value

C[C@H]1OC[C@@H](C[N+](C)(C)C)O1
62.3%: double positive events [6]
inactive: percent of DMSO control GFP [1] 100% | GFP response vs DMSO [2] 98.7% | percent response of DMSO control [3] 101% | GFP response vs DMSO [4] 92.6% | GFP response, % of DMSO [5] 96.2% | vesicle binding response [6] 144% | inhibition [7] -6.45% | superoxide response (% of plate) [8] 95.3% | aptamer binding inhibition [9] 3% | response [10] 2.48% | inhibition [11] 5.6% | response [12] 4.51% | binding (% of control) [13] 102% | inhibition [14] 0.4% | inhibition [15] 0.4% | inhibition [16] 4.6% | efflux inhibition (fraction of control) [17] -0.16 | inhibition [18] -2% | differentiation response [19] -10.4%

CN1CC[C@@]23CCCC[C@@H]2[C@@H]1Cc1ccc(O)cc13
60.4%: double positive events [6]
inactive: percent of DMSO control GFP [1] 99.4% | GFP response vs DMSO [2] 110% | percent response of DMSO control [3] 96.6% | GFP response vs DMSO [4] 98.6% | GFP response, % of DMSO [5] 100% | vesicle binding response [6] 47.7% | inhibition [7] -0.45% | superoxide response (% of plate) [8] 109% | aptamer binding inhibition [9] -1% | response [10] 2.76% | inhibition [11] 9.83% | response [12] -1.79% | binding (% of control) [13] 92% | inhibition [14] -10% | inhibition [15] -1.6% | inhibition [16] -1.3% | efflux inhibition (fraction of control) [17] -0.07 | inhibition [18] 2% | differentiation response [19] 3.18%

Cc1ccsc1C(=O)C1CCCN(Cc2cc3ccccc3o2)C1 (stereo not given)
59.8%: double positive events [6]
inactive: percent of DMSO control GFP [1] 102% | GFP response vs DMSO [2] 98.3% | percent response of DMSO control [3] 114% | GFP response vs DMSO [4] 85.5% | GFP response, % of DMSO [5] 102% | vesicle binding response [6] 51.3% | inhibition [7] 8.88% | superoxide response (% of plate) [8] 97.5% | aptamer binding inhibition [9] 1% | response [10] -13% | inhibition [11] 5.6% | response [12] -0.26% | binding (% of control) [13] 96.9% | inhibition [14] 2.8% | inhibition [15] -0.7% | inhibition [16] -1% | efflux inhibition (fraction of control) [17] -0.2 | inhibition [18] -3% | differentiation response [19] -4.64%

O=Cc1cn(Cc2ccc(F)cc2)c2ccccc12
inactive: percent of DMSO control GFP [1] 97.8% | GFP response vs DMSO [2] 113% | percent response of DMSO control [3] 90.1% | GFP response vs DMSO [4] 129% | GFP response, % of DMSO [5] 102% | vesicle binding response [6] 173% | inhibition [7] 2.3% | superoxide response (% of plate) [8] 99.1% | aptamer binding inhibition [9] 1% | response [10] 14.3% | inhibition [11] 49.4% | response [12] -7.85% | binding (% of control) [13] 97.2% | inhibition [14] 8.3% | inhibition [15] 3.1% | inhibition [16] 3.2% | efflux inhibition (fraction of control) [17] 0.12 | inhibition [18] 2%
60.5%: double positive events [6]
active: differentiation response [19] 93.6%

CN1CCN(C(=O)OC2c3nccnc3C(=O)N2c2ccc(Cl)cn2)CC1 (stereo not given)
inactive: percent of DMSO control GFP [1] 99.9% | GFP response vs DMSO [2] 112% | percent response of DMSO control [3] 92.9% | GFP response vs DMSO [4] 117% | GFP response, % of DMSO [5] 106% | vesicle binding response [6] 6590% | inhibition [7] 9.13% | superoxide response (% of plate) [8] 111% | aptamer binding inhibition [9] 2% | response [10] -5.78% | inhibition [11] 0.51% | response [12] -1.22% | binding (% of control) [13] 100% | inhibition [14] 4.3% | inhibition [15] -0.8% | inhibition [16] 1.7% | efflux inhibition (fraction of control) [17] -0.03 | inhibition [18] 5% | differentiation response [19] -13.6%
58.9%: double positive events [6]

O=c1[nH]c(=S)n(-c2ccccc2)c(O)c1/C=N/N1CCCCC1c1cccnc1 (stereo not given)
inactive: percent of DMSO control GFP [1] 101% | GFP response vs DMSO [2] 100% | percent response of DMSO control [3] 90.8% | GFP response vs DMSO [4] 84.8% | GFP response, % of DMSO [5] 93% | vesicle binding response [6] 885% | inhibition [7] -37.8% | superoxide response (% of plate) [8] 100% | aptamer binding inhibition [9] 4% | response [10] 0.69% | inhibition [11] 1.04% | response [12] 4.77% | binding (% of control) [13] 100% | inhibition [14] -0.8% | inhibition [15] 0.8% | inhibition [16] -6.8% | efflux inhibition (fraction of control) [17] -0.04 | inhibition [18] 0% | differentiation response [19] 4.15%
64%: double positive events [6]

OCc1cnc[nH]1
62.2%: double positive events [6]
inactive: percent of DMSO control GFP [1] 103% | GFP response vs DMSO [2] 109% | percent response of DMSO control [3] 98.9% | GFP response vs DMSO [4] 101% | GFP response, % of DMSO [5] 99.4% | vesicle binding response [6] 4490% | inhibition [7] 11% | superoxide response (% of plate) [8] 104% | aptamer binding inhibition [9] 0% | response [10] -1.18% | inhibition [11] 3.29% | response [12] 1.03% | binding (% of control) [13] 97.4% | inhibition [14] 0.1% | inhibition [15] -0.3% | inhibition [16] 1.2% | efflux inhibition (fraction of control) [17] -0.01 | inhibition [18] -11% | differentiation response [19] -10.5%

C[N+]1(C)C2CCC1CC(OC(=O)C(CO)c1ccccc1)C2 (stereo not given)
61.8%: double positive events [6]
inactive: percent of DMSO control GFP [1] 106% | GFP response vs DMSO [2] 99.3% | percent response of DMSO control [3] 112% | GFP response vs DMSO [4] 88.1% | GFP response, % of DMSO [5] 105% | vesicle binding response [6] 233% | inhibition [7] -6.68% | superoxide response (% of plate) [8] 105% | aptamer binding inhibition [9] 5% | response [10] -0.63% | inhibition [11] 6.92% | response [12] -1.74% | binding (% of control) [13] 98% | inhibition [14] -5.3% | inhibition [15] -0.6% | inhibition [16] 2.6% | efflux inhibition (fraction of control) [17] 0.05 | inhibition [18] -4% | differentiation response [19] -6.6%

CN1C(=O)N(C)C(=O)C2(Cc3ccccc3N3CCOCC32)C1=O (stereo not given)
active: efflux inhibition (fraction of control) [17] 0.62
64.2%: double positive events [6]
inactive: percent of DMSO control GFP [1] 101% | GFP response vs DMSO [2] 103% | percent response of DMSO control [3] 102% | GFP response vs DMSO [4] 93.7% | GFP response, % of DMSO [5] 99.9% | vesicle binding response [6] 3430% | inhibition [7] 8.28% | superoxide response (% of plate) [8] 109% | aptamer binding inhibition [9] 0% | response [10] 4.14% | inhibition [11] -5.91% | response [12] 0.7% | binding (% of control) [13] 102% | inhibition [14] 5% | inhibition [15] 0.6% | inhibition [16] 1.1% | inhibition [18] 5% | differentiation response [19] 0%
